Results taken from ChEMBL document CHEMBL4513146, “CO-ADD screening of Karazin Kharkiv National University (Ukraine) compounds”.
Hit rate of the full screen: of about 23,000 compounds, about 30 (0.1%) showed an effect of 50% or more. What follows is part of a selection rich in strong results, with near analogues and random picks from the rest. Measured potencies and affinities stand elsewhere.

The molecules below were run on Pseudomonas aeruginosa. Settings: Concentration 32 ug.mL-1;; ASSAY_TEST Inhibition of Bacterial Growth; detection method Absorption (OD600); MEDIA CAMHB; plate type 384well; NBS; CORNING #3640; time 18 hr.
With `COc1ccc(-c2cc3c4nn(CC(=O)Nc5ccc(F)cc5)c(=O)n4ccn3n2)cc1` the Inhibition was -1.39%. For `O=C(CSc1nnc2c(=O)n(Cc3ccc(F)cc3)ccn12)NC1CCCC1`, the Inhibition was 8.47%. `Cc1ccc(Oc2nccn3c(=O)n(CC(=O)Nc4ccc(Cl)cc4F)nc23)cc1` was tested, and the Inhibition was 0.79%. Molecule `Cc1cccc(N(Cc2ccc(F)cc2)S(=O)(=O)c2cccn3c(C)nnc23)c1` has an Inhibition of 11.57%. `COc1cccc(CSc2nnc3c(=O)n(-c4ccc(Br)cc4)ccn23)c1` was tested, and the Inhibition was 16.71%. Molecule `Cc1ccccc1Oc1nccn2c(=O)n(CC(=O)Nc3ccc(Cl)c(Cl)c3)nc12` has an Inhibition of 3.97%. Molecule `O=C(Cn1nc2c(Sc3ccccc3)nccn2c1=O)Nc1ccc(Br)cc1F` has an Inhibition of 11.79%. `COc1ccc(CNC(=O)CCc2nnc3c4cc(-c5ccc(Cl)cc5)nn4ccn23)cc1OC` gave an Inhibition of 9.37%. For `O=C(Cn1nc2c(Sc3ccccc3)nccn2c1=O)Nc1ccc2c(c1)OCCO2`, the Inhibition was 17.83%.
